{"source": "PubChem BioAssay (Tox21)", "note": "“And” between values parts separate entries of the source, which are not always exact repeats. Identical values can stand only once. Inconclusive results are not listed. The source made the active and inactive calls. Calls follow the shape of the dose curve; as a rule, active = well fitted inhibition curve with a large enough effect in the signal ratio in the repeat runs; inconclusive = weak or mixed curves, or effect the other way; inactive = flat fitted curve, though single readings scatter; the % refers to the signal ratio. % is scaled to controls: 0 for no effect and ±100 for the full control effect; potency is read from the fitted curve at half-maximal effect.", "data": [{"assay": "qHTS assay for small molecule disruptors of the mitochondrial membrane potential (AID 720635)", "conditions": "HepG2 mitochondrial membrane potential, Mito-MPS dye ratio; series mostly up to 83.2 µM; ratio activity, negative = MMP loss: at the top concentration", "from_the_text": "U.S. Tox21 Program National Center for Advancing Translational Sciences [NCATS] NIH Chemical Genomics Center [NCGC] U.S. Environmental Protection Agency [EPA] National Institutes of Environmental Health Sciences [NIEHS] National Toxicology Program [NTP] U.S. Food and Drug Administration [FDA] Tox21 Assay Overview: Mitochondrial membrane potential (MMP), one of the parameters for mitochondrial function, is generated by mitochondrial electron transport chain that creates an electrochemical gradient by a series of redox reactions. This gradient drives the synthesis of ATP, a crucial molecule for various cellular processes. Measuring MMP in living cells is commonly used to assess the effect of chemicals on mitochondrial function. […] The dye accumulates in the mitochondria of healthy cells as aggregates, with red fluorescence. The mitochondrial potential collapses and the dye can no longer accumulate in the mitochondria and remains in the cytoplasm in monomers, with green fluorescence.\nTox21 Assay Protocol Summary: 2,000 HepG2 cells in 5 uL/well were dispensed into black, clear-bottom 1536-well plates using a Multidrop Combi (Thermo Scientific) dispenser. The assay plates were incubated overnight at 37C to allow cells to attach to the wells, followed by the transfer of 23 nL compound or DMSO vehicle by a pin tool (Kalypsys). The plates were incubated for 1 hr at 37C and 5% CO2, followed by the addition of 5 uL of 2X Mito-MPS dye (BD Biosciences) into each well using Flying Reagent Dispenser (Aurora Discovery) and then following 30 min incubation at 37C. Fluorescence intensity (490nm excitation and 535nm emission for monomers; and 540nm excitation and 590nm emissions for aggregates) was measured using an Envision plate reader.", "values": [{"smiles": "O=[N+]([O-])c1ccccc1CCO", "ratio activity, negative = MMP loss": "15.6% [at 95.3 µM] (inactive)"}, {"smiles": "CC1=CC(=C(c2ccc(N)cc2)c2ccc(N)cc2)C=CC1=N", "Potency": "221 nM (active) and 55 nM (active)"}, {"smiles": "Cc1cccc(C)c1NC(=O)CN1CCCC1", "ratio activity, negative = MMP loss": "17.8% (inactive)"}, {"smiles": "O=C1c2ccccc2C(=O)C1c1ccc2ccccc2n1", "Potency": "0.34 µM (active)"}, {"smiles": "C=CCCC", "ratio activity, negative = MMP loss": "-9.74% [at 95.3 µM] (inactive)"}, {"smiles": "COc1ccc(C(=O)c2ccc(C)cc2)c(O)c1", "Potency": "61.8 µM (active)"}, {"smiles": "CC(C)C[C@H](NC(=O)[C@H](Cc1ccccc1)NC(=O)c1cnccn1)B(O)O", "ratio activity, negative = MMP loss": "-12.2% (inactive)"}, {"smiles": "CCC[Si](OC)(OC)OC", "ratio activity, negative = MMP loss": "24.6% (inactive)"}, {"smiles": "CCC(CC)C(=O)O", "ratio activity, negative = MMP loss": "19.3% (inactive)"}, {"smiles": "Cc1ccc(S(=O)(=O)NC(=O)NC2CCCC2)cc1", "ratio activity, negative = MMP loss": "11.8% (inactive)"}, {"smiles": "CCCCCCCCCCCCSCCOCCO", "ratio activity, negative = MMP loss": "10.4% (inactive)"}, {"smiles": "FC(F)(Cl)C(F)(Cl)Cl", "ratio activity, negative = MMP loss": "11.4% (inactive)"}, {"smiles": "Cc1ccc2ccccc2c1[N+](=O)[O-]", "ratio activity, negative = MMP loss": "2.11% (inactive)"}, {"smiles": "O=C(Nc1ccc2c(c1)Cc1ccccc1-2)C(F)(F)F", "Potency": "17.2 µM (active)"}, {"smiles": "C(/C=C/C=C/Nc1ccccc1)=Nc1ccccc1", "ratio activity, negative = MMP loss": "-15.9% (inactive)"}, {"smiles": "O=Cc1ccc([N+](=O)[O-])cc1", "ratio activity, negative = MMP loss": "-14.4% [at 95.3 µM] (inactive)"}, {"smiles": "Cc1c(Nc2ncccc2C(=O)O)cccc1C(F)(F)F", "Potency": "9.02 µM (active)"}, {"smiles": "CCCCCCOC(=O)c1ccccc1", "ratio activity, negative = MMP loss": "-18.6% (inactive)"}, {"smiles": "CC(CN=Cc1ccccc1O)N=Cc1ccccc1O", "note": "(stereo not given)", "ratio activity, negative = MMP loss": "-12.6% (inactive)"}, {"smiles": "CC1(C)C(=O)NC(=O)N1CO", "ratio activity, negative = MMP loss": "23.1% (inactive)"}, {"smiles": "C=Cc1ccc(C=C)cc1", "ratio activity, negative = MMP loss": "26.2% [at 95.3 µM] (inactive)"}, {"smiles": "C=CC(C)(O)CC/C=C(/C)CCC=C(C)C", "note": "(stereo not given)", "ratio activity, negative = MMP loss": "-18.4% (inactive)"}, {"smiles": "NC(=O)c1ccccc1C(N)=O", "Potency": "61.4 µM (active)"}, {"smiles": "N#CCCCC(C#N)CCC#N", "note": "(stereo not given)", "ratio activity, negative = MMP loss": "23.6% (inactive)"}, {"smiles": "CC(=O)c1cccnc1", "ratio activity, negative = MMP loss": "12% (inactive)"}, {"smiles": "C[C@H](CN1CCCC1)C(=O)c1ccc(C(F)(F)F)cc1", "ratio activity, negative = MMP loss": "12.4% (inactive)"}, {"smiles": "O=C(O)CNc1ccccc1", "ratio activity, negative = MMP loss": "8.14% (inactive)"}, {"smiles": "CCc1ccc2c(c1)C(=O)c1ccccc1C2=O", "Potency": "13.7 µM (active)"}, {"smiles": "C/C(=C\\C(C)CC(C)CC(C)C)C1CC(=O)OC1=O", "note": "(stereo not given)", "ratio activity, negative = MMP loss": "-25.6% (inactive)"}, {"smiles": "Nc1ccc(C(=O)Oc2ccccc2)c(O)c1", "Potency": "29.8 µM (active)"}, {"smiles": "CCC(=O)O[C@@H]1C[C@H]2CC[C@]1(C)C2(C)C", "ratio activity, negative = MMP loss": "-22.2% (inactive)"}, {"smiles": "CC(O)C(C)O", "note": "(stereo not given)", "ratio activity, negative = MMP loss": "22.6% [at 95.3 µM] (inactive)"}, {"smiles": "Cc1c(N=C=O)cccc1N=C=O", "ratio activity, negative = MMP loss": "14% [at 95.3 µM] (inactive)"}, {"smiles": "O=C(OC1C[C@H]2CC[C@@H](C1)[N+]21CCCC1)C(O)(c1ccccc1)c1ccccc1", "note": "(stereo not given in full)", "ratio activity, negative = MMP loss": "1.78% (inactive)"}, {"smiles": "O=C1CCCN1CCO", "ratio activity, negative = MMP loss": "-16.8% (inactive)"}, {"smiles": "Clc1ccccc1-c1nc(-c2ccncc2)no1", "ratio activity, negative = MMP loss": "-20.7% (inactive)"}, {"smiles": "CCCCCCCCCCCC(=O)OCC", "ratio activity, negative = MMP loss": "12.1% (inactive)"}, {"smiles": "CCCCC(CC)COCCC#N", "note": "(stereo not given)", "ratio activity, negative = MMP loss": "-5.36% (inactive)"}, {"smiles": "C/C(=C(\\CCO)SS/C(CCO)=C(\\C)N(C=O)Cc1cnc(C)nc1N)N(C=O)Cc1cnc(C)nc1N", "ratio activity, negative = MMP loss": "-13.8% (inactive)"}, {"smiles": "CCCCCCCCS", "ratio activity, negative = MMP loss": "15% [at 95.3 µM] (inactive)"}]}]}
